From ChEMBL document CHEMBL1157539, “Thousands of chemical starting points for antimalarial lead identification” (Nature, 2010)

Assays:
Assay type in all cases: functional
Plasmodium falciparum [1] = assay: GSK_TCMDC: Inhibition of Plasmodium falciparum 3D7 in whole red blood cells, using parasite LDH activity as an index of growth. Test compounds present at 2uM
Plasmodium falciparum [2] = assay: GSK_TCMDC: Inhibition of Plasmodium falciparum Dd2 in whole red blood cells, using parasite LDH activity as an index of growth. Test compounds present at 2uM
HepG2 = assay: GSK_TCMDC: Percent inhibition of human HepG2 cell line. Test compounds present at 10uM.

SMILES | Inhibition (Plasmodium falciparum [1]) [%] | Inhibition (Plasmodium falciparum [2]) [%] | Inhibition (HepG2) [%]
Cc1cccc(C)c1CNc1ccnc2cc(Br)ccc12.Cl | 95 | 99 | 24
CCCc1cc(Cc2cnc(N)nc2N)ccc1OCCCCCC(=O)O.Cl | 97 | 0 | 3
CC(C)NCc1ccc(-c2ccc(CN3CCCC(c4ccccc4)C3)cc2)c(C(=O)NC2Cc3ccccc3C2)c1.O=C(O)C(F)(F)F (stereo not drawn) | 96 | 64 | 41
O=C(NC1CC1)c1cnc(N2CCN(Cc3ccc(Cl)cc3)CC2)c(Cl)c1.O=C(O)C(F)(F)F | 93 | 91 | 39
O=C(C=Cc1cccs1)Nc1ccc(-c2nc3ccccc3[nH]2)cc1 | 83 | 3 | 0
Cc1cc(-c2nc3ccc(N4CCN(C)CC4)cc3[nH]2)nn1Cc1cc(Cl)ccc1OCC(C)C.Cl | 99 | 67 | 41
Cc1ccc(Cn2cnc(N3CC(C)NC(C)C3)cc2=O)cc1NC(=O)Nc1ccc(-c2ccccc2)cc1.O=C(O)C(F)(F)F (stereo not drawn) | 96 | 15 | 18
Cc1cccnc1CNc1nccc2c(C)c(C)[nH]c12.Cl | 100 | 28 | 27
O=C(NC1CC1)c1ccc(Cn2c(SCc3cccc([N+](=O)[O-])c3)nc3ccccc3c2=O)cc1 | 91 | 65 | 12
O=C(Nc1ccc(F)c(F)c1)c1ccc(CN2CCCN(Cc3cccc(F)c3)CC2)cc1.O=C(O)C(F)(F)F | 83 | 12 | 51
N=C(/N=C(/NCCCCCCN/C(=N\C(=N)Nc1ccc(Cl)cc1)N1CCOCC1)N1CCOCC1)Nc1ccc(Cl)cc1 | 93 | 91 | 0
COC(=O)c1cc(C(=O)CN(Cc2ccccc2)C(C)C)ccc1O.Cl | 97 | 0 | 7
COc1ccc(-c2ccc(NC(=O)c3cccc(C#N)c3)cc2)cc1CN1CCC(O)CC1.O=C(O)C(F)(F)F | 100 | 84 | 21
CN1CCN(c2ccc(Nc3ncc(Cl)c(Nc4cccnc4C(N)=O)n3)cc2)CC1.Cl | 95 | 97 | 99
CCC(C)NS(=O)(=O)c1ccc2nc(Nc3ccc(C)c(Cl)c3)n(C3CCCCC3)c2c1 (stereo not drawn) | 99 | 98 | 0
COc1ccc(C2CC(=O)C3=C(C2)NC(C)=C(C(=O)OC(C)C)C3c2c(F)cccc2Cl)cc1OC (stereo not drawn) | 93 | 81 | 0
O=C(N[C@@H](CC1CCCCC1)C(=O)NC1CCCc2ccccc21)c1ccc(O)c(-c2ccc(Cl)c(Cl)c2)c1 (stereo partly drawn) | 98 | 99 | 1
COCCNCc1ncsc1-c1ccc2c(Nc3cc(O)c(Cl)cc3F)ccnc2c1 | 100 | 92 | 0

SMILES | Inhibition (Plasmodium falciparum [1]) [%] | Inhibition (Plasmodium falciparum [2]) [%] | Inhibition (HepG2) [%]
Cc1ccc(CNC(=N)NC(=O)c2nc(Cl)c(NCc3ccc(Cl)cc3)nc2N)c(C)c1 | 100 | 100 | 28
CC(CN1CCN(C)CC1)C(=O)Nc1cccc(-c2ccc(-c3nc4ccccc4[nH]3)cc2)c1 (stereo not drawn) | 95 | 38 | 2
O=C(Nc1ccon1)c1cc(-c2cccnc2)nc2ccc(Br)cc12 | 99 | 77 | 7
COc1ccc(NC(=O)CCNc2cc(C)nc(NCc3ccccc3C)n2)cc1.O=C(O)C(F)(F)F | 94 | 61 | 7
CCN(CC)CCN(Cc1ccc(-c2ccc(C(F)(F)F)cc2)cc1)C(=O)Cn1c(SCc2ccc(F)cc2)nc(=O)c2sccc21.O=C(O)C(O)C(O)C(=O)O | 100 | 65 | 51
CNCCNC(=O)C1Cc2c([nH]c3c(C)cccc23)C(c2ccc(Cl)c(Cl)c2)N1 (stereo not drawn) | 100 | 60 | 13
CC(CNC(=O)[C@H]1CNCCN1C(=O)CCCc1ccccc1)c1ccccc1.O=C(O)C(F)(F)F (stereo partly drawn) | 94 | 1 | 12
CCOc1ccc(-c2nonc2NC(=O)c2ccc(Cl)cc2)cc1OCC | 94 | 47 | 28
O=C(Nc1ccc2c(c1)CCCN2S(=O)(=O)c1cccs1)c1cc([N+](=O)[O-])ccc1Cl | 93 | 95 | 29
COc1ccccc1NS(=O)(=O)c1cc(C(=O)Nc2ccc(N3CCOCC3)c(S(=O)(=O)Nc3ccccc3Cl)c2)ccc1Cl | 97 | 25 | 0
Cl.O=C(NCc1ccc(C(=O)N2CCC(N3CCCCC3)CC2)cc1)c1cc(-c2cccc(C(F)(F)F)c2)ccc1O | 100 | 58 | 0
COc1cc2nc(N3CCC(CNC(=O)c4cccc5cccnc45)CC3)nc(N)c2cc1OC | 99 | 33 | 34
NCCCNc1ccc(-c2ccc(NC(=O)Nc3cc(C(F)(F)F)ccc3F)cc2)cn1.O=C(O)C(F)(F)F | 100 | 66 | 0
Cc1ccc(C(NC(=O)c2ccccc2)c2ccc3cccnc3c2O)cc1 (stereo not drawn) | 92 | 72 | 53
COc1ccc(OC)c(-c2cccc(-c3cccc(NC(=O)c4ccc([N+](=O)[O-])o4)c3)n2)c1 | 98 | 97 | 75
O=C(c1cc2ccccc2o1)N1CCc2cc3nccc(N4CCN5CCC[C@H]5C4)c3cc21 | 99 | 100 | 62
CCCCOc1ccc(-c2nc3ccccc3[nH]2)cc1 | 86 | 82 | 21
CCC(C)(C)n1c(C)cc2c3c(N)nc(N)nc3ccc21 | 97 | 85 | 69
